RORg inh – qHTS for inhibitors of ROR gamma transcriptional activity. Nuclear receptor ROR-gamma (Mus musculus), P51450. Drosophila S2 Gal4-RORgamma UAS-luciferase reporter, 20 h. Potency, µM (series often up to 53.6 µM), for inactives: at the highest dose activity change, negative = inhibition, actives largely listed as inhibitors. hit rate 5.4% among 310,000. AID 2551, 2010; note: potency is the fitted concentration of half-maximal effect; nearly all actives have a fitted effect of over 60% in size
Target sequence (P51450 whole entry, looked up, the tested form may be a part): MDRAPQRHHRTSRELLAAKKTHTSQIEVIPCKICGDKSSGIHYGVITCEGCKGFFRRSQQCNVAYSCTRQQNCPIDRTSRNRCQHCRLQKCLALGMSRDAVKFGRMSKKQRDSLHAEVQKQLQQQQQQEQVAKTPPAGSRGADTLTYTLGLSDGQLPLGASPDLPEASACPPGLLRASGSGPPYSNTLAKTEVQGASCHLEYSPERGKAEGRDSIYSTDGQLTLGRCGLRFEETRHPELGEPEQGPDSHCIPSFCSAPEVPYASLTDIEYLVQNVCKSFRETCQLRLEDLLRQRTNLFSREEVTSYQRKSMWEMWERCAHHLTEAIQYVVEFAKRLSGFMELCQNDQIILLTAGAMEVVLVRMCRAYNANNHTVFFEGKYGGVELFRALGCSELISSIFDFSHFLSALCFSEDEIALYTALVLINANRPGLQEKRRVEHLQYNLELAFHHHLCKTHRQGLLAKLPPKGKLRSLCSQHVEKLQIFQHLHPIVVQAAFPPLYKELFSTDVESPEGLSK
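ROR gamma transcriptional activity was tracked as Gal4-UAS luciferase output in stably transfected Drosophila Schneider cells, with compound added 1 hr before 700 uM copper sulfate induction and a 20 hr ambient-temperature incubation.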
DT40 TDP1 CPT – qHTS for Inhibitors of human tyrosyl-DNA phosphodiesterase 1 (TDP1): qHTS in cells in presence of CPT | chicken DT40 Tdp1-/-;hTDP1 cells + 20 nM CPT, ATP luminescence, 48 h | Potency, µM (doses to about 46.2 µM), for inactives: at the top dose activity change, negative = growth inhibition, hits mostly inhibitors | hit rate 12% among 420,000 | AID 686979, 2013; note: potency is the fitted concentration of half-maximal effect; nearly all actives have a fitted effect of over 55% in size
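Chicken DT40 Tdp1-/- cells complemented with human TDP1, 400 cells/well, exposed to compounds plus 20 nM camptothecin for at least 48 h at 37 C; viability read as ATP content by CellTiter-Glo luminescence.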
DT40 TDP1 no CPT – qHTS for Inhibitors of human tyrosyl-DNA phosphodiesterase 1 (TDP1): qHTS in cells in absence of CPT; DT40 Tdp1-/- hTDP1 cells, no CPT, ATP luminescence, 48 h; AID 686978, 2013; hit rate 15% among 420,000; Potency, µM (series often up to 46.2 µM), without a hit: top-dose activity change, negative = growth inhibition, usual class: inhibitors; note: potency is the fitted concentration of half-maximal effect; nearly all actives have a fitted effect of over 55% in size
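Seeded 400 DT40-hTDP1 cells/well (vehicle DMSO, no 20 nM CPT); pinned compounds; ≥48 hr at 37 °C; CellTiter-Glo luminescence as viability measure.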
IL-1B inflam inh – qHTS for Inhibitors of Inflammasome Signaling: IL-1-beta AlphaLISA Primary Screen; THP-1 LPS/ATP IL-1B secretion, AlphaLISA, 16 h; hits give low values; activity change, % at 57.5 µM; hit rate 4.7% among 360,000; AID 743279, 2014; in the data active = activity change below about -50%; inconclusive = mostly about -30% to -49%
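Secreted IL-1B measured by AlphaLISA bead assay after 16 h compound exposure of THP-1 cells; compounds (final up to 57.5 uM) added 1 h before LPS (250 ng/mL) and ATP (1.25 mM) stimulation; lower signal means less secretion.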
LDHA block – qHTS assay for inhibitors of human lactate dehydrogenase | L-lactate dehydrogenase A chain (Homo sapiens), P00338 | purified LDHA, NADH/diaphorase-resazurin fluorescence; hits give low values | activity change, % (values are at about 110 or 230 µM) | hit rate 0.15% among 480,000 | AID 1347041, 2019; in the data active = activity change below about -30%; inconclusive = mostly about -25% to -30%;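 note: plate controls were DMSO wells for no effect and wells without enzyme for full effect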
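Remaining NADH was detected by diaphorase (0.133 mg/mL) converting 37 µM resazurin to fluorescent resorufin, read at 0 and 20 minutes. The preceding 5-minute room-temperature reaction used 2 nM LDHA, 0.2 mM sodium pyruvate and 0.06 mM NADH at pH 7.4.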
VP16 counter – VP16 counterscreen qHTS for inhibitors of ROR gamma transcriptional activity; Drosophila S2 Gal4-VP16 UAS-luciferase, luminescence, 20 h; Potency, µM (doses to about 53.6 µM), without a hit: at the highest dose activity, negative = inhibition, actives largely listed as inhibitors; AID 2546, 2010; hit rate 3.5% among 310,000;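 note: Gal4-VP16 expression switched on by copper sulfate through the metallothionein promoter; potency is the fitted concentration of half-maximal effect; nearly all actives have a fitted effect of over 50% in size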
The depositor's hits bear a star; u = inconclusive; x = no result shown. An excerpt weighted towards active compounds, which were near 18% of everything screened. Unless noted, calls come from the whole dose curve; as a rule, active = well fitted curve in the direction sought with a large enough effect; inconclusive = small, poorly fitted or top-dose-only effect, or another doubt; inactive = no such curve, though single readings can be large; an effect the other way counts as inactive or inconclusive. Unless noted, % is set by controls: 0 for no effect and ±100 for the full control effect.

SMILES | RORg inh | DT40 TDP1 CPT | DT40 TDP1 no CPT | IL-1B inflam inh | LDHA block | VP16 counter
CS(=O)(=O)Nc1cccc(-c2nc(NCCN3CCOCC3)c3ccccc3n2)c1 | 6% | -3% | u | x | x | 5%
O=C(Nc1ccc(Cl)c(S(=O)(=O)N2CCOCC2)c1)c1ccc(Cl)nc1 | x | u | 18µM* | 28 | -7 | x
O=C1/C(=C\c2ccc(O)cc2)SC(=S)N1Cc1ccccc1 | u | u | u | -96* | -4 | -12%
C[C@@H]1CN([C@H](C)CO)C(=O)c2c(c3ccccc3n2C)-c2ccccc2CO[C@H]1CN(C)Cc1ccc(C(F)(F)F)cc1 | x | u | 21µM* | u | 5 | x
Nc1ccc(N=Nc2ccccc2)c2cccnc12 | -37% | -2% | -2% | -21 | -1 | 8%
CC(=O)Nc1cc(-c2cccnc2)cn2c(-c3cccc(C(F)(F)F)c3)cnc12 | x | 18µM* | u | -12 | 4 | x
Cc1onc(-c2ccccc2)c1NC(=O)Nc1c(-c2ccccc2)noc1C | 3% | 4% | -24% | 28 | -1 | 5%
CC1CC(c2ccccc2)n2nc(NC(=O)c3ccco3)nc2N1 (stereo unspecified) | -41% | 2% | -4% | -11 | -1 | -11%
OC[C@H]1O[C@@H](c2nc(-c3nc(-c4ccc(F)cc4)no3)cs2)[C@H](O)[C@@H]1O | x | u | u | -5 | -5 | x
CCN(CC)c1ccc(/C=C/C(=O)C2C(=O)C=C(C)OC2=O)cc1 (stereo unspecified) | 13µM* | 12% | u | -16 | 10 | u
O=C(CSc1nc2cc(S(=O)(=O)N3CCCCC3)ccc2o1)Nc1ccccc1F | x | x | x | x | 9 | x
COc1ccc(C(=O)c2c[nH]c(C(=O)NCc3ccco3)c2)cc1 | 43% | -14% | u | -4 | -4 | -8%
Cn1c(=O)[nH]c(=O)c2c1nc(N1CCN(C/C=C/c3ccccc3)CC1)n2Cc1cccc(Cl)c1 | x | x | x | x | 2 | x
CN1CCc2c(sc3c2C(=O)NC(c2ccc(C(C)(C)C)cc2)N3)C1 (stereo unspecified) | x | u | 13µM* | x | -5 | x
Cc1ccc(-c2csc(Nc3ccccc3C)n2)cc1 | x | x | x | x | 1 | x
COc1ccccc1C1CCN(Cc2ccc(Cl)c(Cl)c2)CC1 | 4% | u | u | 36 | -7 | 3%
NC(=S)NN=C1CCCCCCCC1 | x | 2.3µM* | u | -4 | -2 | x
Cc1ccc2[nH]c(C(=O)NCc3ccc(C(=O)N4CCN(C)CC4)cc3)cc2c1 | x | x | x | x | 0 | x
O=C(Nc1c(NC2CCCCC2)c2ccccc2oc1=O)c1cccs1 | x | x | x | x | 2 | x
CC(Oc1ccc(Cl)cc1Cl)C(=O)Nc1ccc(N2CCN(C)CC2)nc1 (stereo unspecified) | x | x | x | x | 2 | x
CC(C)c1ccc(CN(C(=O)Cc2n[nH]c(=O)c3ccccc23)C2CC2)cc1 | x | x | x | x | 1 | x
O=S(=O)(/N=C(/Sc1ccc(Cl)cc1)c1ccccc1)c1ccccc1 | x | 10µM* | 14µM* | x | -3 | x
Cc1ccc(OCCCCCCN2CCNCC2)cc1 | x | 18µM* | 21µM* | -90* | -4 | x
Cc1csc2nc(COC(=O)c3ccc(NC(=O)C(C)C)cc3)cc(=O)n12 | x | 18µM* | 26µM* | x | -11 | x
COc1ccc(S(=O)(=O)NCC(=O)O)c2ccccc12 | x | x | x | x | 50 | x
SMILES | RORg inh | DT40 TDP1 CPT | DT40 TDP1 no CPT | IL-1B inflam inh | LDHA block | VP16 counter
COc1cc2c(cc1OC)C(C)N(C(=O)[C@@H](NC(=O)c1ccccc1)C(C)C)CC2 (stereo partly specified) | -20% | u | 29µM* | -52* | 6 | 0%
CCOc1nc2ccccc2nc1N1CCC(C(=O)NC(C)c2ccccc2)CC1 (stereo unspecified) | x | x | x | x | -6 | x
CCOC(=O)/C(C#N)=C\c1cc(Cl)c(OC)c(OC)c1 | x | x | x | x | -8 | x
c1ccc(-c2cc3ccccn3c2)cc1 | x | x | x | x | 60 | x
Cc1ccc(C(=O)O)cc1F | x | x | x | x | -2 | x
COc1cc(NCc2ccc3nc(N)nc(N)c3c2C)cc(OC)c1OC | -17% | 0.38µM* | 0.12µM* | x | x | -9%
CCOC(=O)c1sc(NC(=O)CCc2ccccc2)nc1C | -17% | 1.8µM* | 1.2µM* | -9 | 0 | 1%
Cc1cc(Br)cn2c(Cc3ccsc3)c(-c3ccc(F)cc3)nc12 | x | -24% | 15µM* | 74 | 3 | x
COc1ccc(CNC(=O)c2sc(NCCc3ccccc3)nc2C)cc1 | x | x | x | x | -23 | x
COc1cccc(CNc2ncnc3c2nnn3C)c1 | x | u | u | x | -4 | x
O=C(COc1cccc2ccccc12)Nc1nccs1 | x | x | x | x | 3 | x
CC(C)(C)NC(=O)C[C@H]1C[C@H](C(=O)N2CCCCC2)[C@@]2(C)c3[nH]c4ccc(Cl)cc4c3CCN2C1=O | x | 23µM* | 21µM* | -23 | 1 | x
O=C(c1n[nH]c(=O)c2ccccc12)N1CCN(S(=O)(=O)c2ccccc2)CC1 | x | x | x | x | 0 | x
CCOC(=O)c1cccc(C(=O)Nc2nc3ccc(OC)cc3s2)n1 | 11µM* | -18% | u | -15 | -14 | u
CC(=O)c1c(O)c(C)c(O)c2c1OC1=CC(=O)/C(=C(/C)N)C(=O)C12C (stereo unspecified) | x | 15µM* | 8.2µM* | 1 | -6 | x
CCc1ccc(NC(=O)Cn2c(-c3ccc(F)cc3)cc(C(C)=O)c2C)cc1 | x | x | x | x | -2 | x
COc1ccc(/C=N/NC(=O)c2cccnc2)cc1 | 18% | -7% | -2% | -6 | -4 | 5%
COc1ccc(-c2cc(=S)ss2)cc1 | u | 19µM* | u | x | x | 7%
Cc1ccc(-c2nc3c4ccccc4ccn3c2Cc2cccc(Cl)c2)cc1 | x | u | u | 24 | 0 | x
COCCNC(=S)N1CCN(c2nc(-c3ccccc3)cs2)CC1 | 17% | u | 18µM* | -11 | -6 | 2%
COc1ccccc1CNC(=O)N(C)CCOc1ccccc1C | x | x | x | x | -3 | x
CCCNC(=O)c1cccc(NC(=O)c2ccncc2)c1 | x | x | x | x | 4 | x
COc1cc(OC)c(N(C)S(=O)(=O)c2cccc(C(=O)Nc3nc(C)cs3)c2)cc1Cl | x | 16µM* | u | 16 | -1 | x
Cc1ccc(-c2csc(-c3cc4c([nH]c3=O)CC(c3ccccc3)CC4=O)n2)cc1 (stereo unspecified) | x | 1.5µM* | 1.3µM* | x | 5 | x

Screening results: PubChem, National Center for Advancing Translational Sciences (NCATS)
